Assay results published in PubChem BioAssay (NCATS).
Results filed as inconclusive are left out. Calls of active or inactive are those of the source. The call rests on the fitted dose curve; in most records, active means well fitted inhibition curve with a large enough effect; inconclusive means small, poorly fitted or top-dose-only effect; inactive means flat fitted curve, though single readings scatter. Bridge positions count the residues as written; N and C are the ends. Square brackets hold non-standard residues; d marks the D form. Peptide text beside a SMILES is read from it. * marks the point of attachment. Ileψ(thiazoline)Cys = CC[C@H](C)[C@H](N)C1=N[C@H](C(=O)*)CS1; d(aIle) = CC[C@H](C)[C@@H](N)C(=O)O; dOrn = NCCC[C@@H](N)C(=O)O

system: CP217; assay: qHTS profiling for inhibitors of Plasmodium falciparum proliferation (AID 504749); further: nearly all actives have a fitted effect of over 60% in size;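 on activity, negative = inhibition: 0% = DMSO vehicle and full inhibition = artemisinin control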; conditions: P. falciparum in erythrocytes, SYBR Green DNA, 72 h; series mostly up to 12.8 µM; activity, negative = inhibition: at the top concentration
Summary of the method: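 SYBR Green fluorescence (ex 485 nm, em 535 nm) reports parasite DNA after 72 h compound exposure of infected red cells at 0.3% parasitemia, 2.5% hematocrit; signal normalized to 0.29 uM artemisinin and vehicle wells.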
Potency means the concentration at half of the fitted maximal effect.

SMILES | activity, negative = inhibition | Potency
C[C@@H]1C[C@H]2[C@@H]3C[C@H](F)C4=CC(=O)C=C[C@@]4(C)[C@]3(F)[C@H](O)C[C@]2(C)[C@@]1(O)C(=O)CO | -3.55% (inactive) | 
C[C@H](O)Cn1cnc2c1c(=O)n(C)c(=O)n2C | 8.38% (inactive) | 
CCCCC[C@H](O)/C=C\[C@@H]1[C@H](O)CC(=O)[C@@H]1CCCCCCC(=O)O | 4.33% (inactive) | 
CC(=C(CCOP(=O)(O)O)SC(=O)c1ccccc1)N(C=O)Cc1cnc(C)nc1N | 5.05% (inactive) | 
NC[C@@H]1O[C@@H](O[C@H]2[C@H](O)[C@H](O[C@@H]3O[C@H](CO)[C@@H](O)[C@H](N)[C@@H]3O)[C@@H](N)C[C@H]2N)[C@H](N)C[C@@H]1O | 12.7% (inactive) | 
CCc1c(C)[nH]c2c1C(=O)[C@H](CN1CCOCC1)CC2 | 4.68% (inactive) | 
CC[C@H](C)[C@H](N)C1=N[C@H](C(=O)N[C@@H](CC(C)C)C(=O)N[C@@H](CCC(=O)O)C(=O)N[C@@H](C(=O)N[C@H]2CCCCNC(=O)[C@@H](CC(N)=O)NC(=O)[C@@H](CC(=O)O)NC(=O)[C@@H](Cc3cnc[nH]3)NC(=O)[C@@H](Cc3ccccc3)NC(=O)[C@@H]([C@@H](C)CC)NC(=O)[C@@H](CCCN)NC2=O)[C@@H](C)CC)CS1 ({Ileψ(thiazoline)Cys}-LE[d(aIle)]K[dOrn][d(aIle)][dF][dH][dD][dN]; lactam 4-C) | 5.78% (inactive) | 
O=C(N/N=C\c1ccc([N+](=O)[O-])o1)c1ccc(O)cc1 |  | 3.55 µM (active)
CCOC(=O)O[C@@H](C)OC(=O)[C@@H]1N2C(=O)[C@@H](NC(=O)[C@@H](N)c3ccccc3)[C@H]2SC1(C)C | 6.05% (inactive) | 
